This note sets out measurements from PubChem BioAssay (NCATS).

The structures appear in SMILES notation. Values joined by “and” are separate entries in the source; they are usually repeats but may differ in a detail not shown here. Identical values can stand only once. Inconclusive results are not listed. Some structures have more than one record in an assay (separate samples or runs), and their calls can disagree. Active and inactive are the calls of the source. Unless noted, calls follow the shape of the dose curve; as a rule, active = well fitted curve in the direction sought with a large enough effect; inconclusive = small, poorly fitted or top-dose-only effect, or another doubt; inactive = no such curve, though single readings can be large; an effect the other way counts as inactive or inconclusive.

The nature of assay [1]: P-glycoprotein substrates identified in KB-8-5-11 adenocarcinoma cell line, qHTS therapeutic library screen (AID 1346987). Also: nearly all actives have a fitted effect of over 65% in size. Also: potency is read from the fitted curve at half-maximal effect. The settings on record: outcome: dose series up to 44.5 µM unless noted. The method, boiled down:
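Human cervical adenocarcinoma KB-8-5-11 cells, selected in colchicine to over-express P-gp and assayed without it, were exposed for 72 h to titrated compounds. An ATP-based luminescent viability signal gave AC50.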
(In general: Quantitative high-throughput screening tests each substance at several concentrations.)

Assay [2] in a line: NS1 protein of Zika virus - qHTS assay to identify small molecule inhibitors in human HEK 293 cells (AID 1347053). Also: nearly all actives have a fitted effect of over 55% in size. Also: potency is read from the fitted curve at half-maximal effect. The method, boiled down: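 Read-out is a two-antibody TR-FRET for ZIKV NS1, normalized between uninfected cells and infected cells. Compound added 1 h before MR766 infection at MOI 0.5; human HEK 293 cells incubated 24 h, 37 C.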
The target of assay [3] is T1, Tyrosine-protein phosphatase non-receptor type substrate 1 (Homo sapiens) + Leukocyte surface antigen CD47 (Homo sapiens) (UniProt P78324+Q08722). Put plainly: CD47-SIRPalpha protein protein interaction - LANCE assay qHTS validation (AID 1347057; active = well fitted curve in the direction sought with a large enough effect in the signal ratio, with a control signal flat, not every such curve was filed as active; the % refers to the signal ratio; also: series mostly up to about 38 µM). In a few lines: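 Inhibition of soluble CD47/SIRPalpha ectodomain association by titrated compounds, measured as 665/615 nm time-resolved FRET ratio after sequential 30 min room-temperature incubations.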
T1 sequence (P78324 whole entry, looked up, the tested form may be a part): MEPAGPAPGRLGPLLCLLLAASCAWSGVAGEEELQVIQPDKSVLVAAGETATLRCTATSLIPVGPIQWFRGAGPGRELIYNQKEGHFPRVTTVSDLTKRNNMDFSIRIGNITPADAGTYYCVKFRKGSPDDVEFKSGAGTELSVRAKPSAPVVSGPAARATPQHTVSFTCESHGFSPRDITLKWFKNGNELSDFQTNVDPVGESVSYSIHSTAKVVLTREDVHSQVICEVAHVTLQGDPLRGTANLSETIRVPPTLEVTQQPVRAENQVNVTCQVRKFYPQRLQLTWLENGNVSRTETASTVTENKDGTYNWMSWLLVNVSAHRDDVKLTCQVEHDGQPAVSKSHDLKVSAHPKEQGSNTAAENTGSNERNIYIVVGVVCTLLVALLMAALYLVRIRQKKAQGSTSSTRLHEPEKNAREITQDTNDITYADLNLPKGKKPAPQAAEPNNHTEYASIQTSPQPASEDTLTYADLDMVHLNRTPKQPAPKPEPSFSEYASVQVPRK
T1 sequence (Q08722 whole entry, looked up, the tested form may be a part): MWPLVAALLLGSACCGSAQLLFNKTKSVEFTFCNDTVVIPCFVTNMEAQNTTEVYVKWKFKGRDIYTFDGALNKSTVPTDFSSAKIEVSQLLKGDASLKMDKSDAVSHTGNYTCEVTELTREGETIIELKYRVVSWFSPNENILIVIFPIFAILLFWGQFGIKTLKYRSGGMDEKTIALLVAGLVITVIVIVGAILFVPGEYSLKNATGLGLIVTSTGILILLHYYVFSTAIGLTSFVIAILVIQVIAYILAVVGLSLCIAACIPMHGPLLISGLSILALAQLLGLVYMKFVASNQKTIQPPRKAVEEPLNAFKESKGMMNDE

Assay [4] deals with T1, Tyrosine-protein phosphatase non-receptor type substrate 1 (Homo sapiens) + Leukocyte surface antigen CD47 (Homo sapiens). Put plainly: CD47-SIRPalpha protein protein interaction - HTRF assay qHTS validation (AID 1347058; active = well fitted curve in the direction sought with a large enough effect in the signal ratio, not every such curve was filed as active; the % refers to the signal ratio; also: series mostly up to about 38 µM). The method, boiled down:
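Soluble extracellular domains (6His-CD47, Avi-tag-biotinylated SIRPalpha) in PBS pH 7.4 with 0.05% IGEPAL CA-630. Compounds were preincubated 30 min at RT with CD47 and anti-His-Eu, then SIRPalpha and SAV-XL665 were added. TR-FRET 665/615 ratio.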
In general terms: TR-FRET usually uses a lanthanide donor and a delayed reading to cut background.

Assay [5] has the same target. In words: CD47-SIRPalpha protein protein interaction - Alpha assay qHTS validation (AID 1347059).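 Also: bead proximity luminescence from CD47 binding SIRPalpha after compound preincubation with SIRPalpha.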 The method, boiled down:
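AlphaScreen signal between CD47-His (12.5 nM) and biotin-SIRPalpha (25 nM) soluble extracellular domains, bead-captured via Ni-NTA and streptavidin. Compounds, in 7-point titrations, met SIRPalpha 30 min before CD47; PBS pH 7.4 with 0.05% IGEPAL.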

A short description of assay [6]: qHTS of pediatric cancer cell lines to identify multiple opportunities for drug repurposing: Primary screen for TC32 cells (AID 1347089). Also: nearly all actives have a fitted effect of over 60% in size. Also: potency is read from the fitted curve at half-maximal effect. In a few lines:
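Luminescent CellTiter-Glo read-out of metabolically active TC32 cells after 48 h compound exposure. Primary: MIPE 11-point, 0.78 nM–46 µM; NPC 8-point, 0.59 nM–46 µM. Confirmatory: 11-point dilutions.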

For assay [7], the target named is Atrial natriuretic peptide receptor 2 (Homo sapiens) (UniProt P20594). Put plainly: Natriuretic polypeptide receptor (hNpr2) antagonism - Pilot subtype selectivity assay (AID 1347050; calls by dose curve; also: potency is read from the fitted curve at half-maximal effect). In a few lines: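 Antagonist mode: compounds (LOPAC1280, seven 1:5 dilutions) added 30 min before 1 nM hNppC stimulation of hNpr2-HEK293 cGMP-sensor cells; luminescence read before and 20 min after agonist at ambient temperature.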
Sequence of Atrial natriuretic peptide receptor 2 (Homo sapiens) (P20594 whole entry, looked up): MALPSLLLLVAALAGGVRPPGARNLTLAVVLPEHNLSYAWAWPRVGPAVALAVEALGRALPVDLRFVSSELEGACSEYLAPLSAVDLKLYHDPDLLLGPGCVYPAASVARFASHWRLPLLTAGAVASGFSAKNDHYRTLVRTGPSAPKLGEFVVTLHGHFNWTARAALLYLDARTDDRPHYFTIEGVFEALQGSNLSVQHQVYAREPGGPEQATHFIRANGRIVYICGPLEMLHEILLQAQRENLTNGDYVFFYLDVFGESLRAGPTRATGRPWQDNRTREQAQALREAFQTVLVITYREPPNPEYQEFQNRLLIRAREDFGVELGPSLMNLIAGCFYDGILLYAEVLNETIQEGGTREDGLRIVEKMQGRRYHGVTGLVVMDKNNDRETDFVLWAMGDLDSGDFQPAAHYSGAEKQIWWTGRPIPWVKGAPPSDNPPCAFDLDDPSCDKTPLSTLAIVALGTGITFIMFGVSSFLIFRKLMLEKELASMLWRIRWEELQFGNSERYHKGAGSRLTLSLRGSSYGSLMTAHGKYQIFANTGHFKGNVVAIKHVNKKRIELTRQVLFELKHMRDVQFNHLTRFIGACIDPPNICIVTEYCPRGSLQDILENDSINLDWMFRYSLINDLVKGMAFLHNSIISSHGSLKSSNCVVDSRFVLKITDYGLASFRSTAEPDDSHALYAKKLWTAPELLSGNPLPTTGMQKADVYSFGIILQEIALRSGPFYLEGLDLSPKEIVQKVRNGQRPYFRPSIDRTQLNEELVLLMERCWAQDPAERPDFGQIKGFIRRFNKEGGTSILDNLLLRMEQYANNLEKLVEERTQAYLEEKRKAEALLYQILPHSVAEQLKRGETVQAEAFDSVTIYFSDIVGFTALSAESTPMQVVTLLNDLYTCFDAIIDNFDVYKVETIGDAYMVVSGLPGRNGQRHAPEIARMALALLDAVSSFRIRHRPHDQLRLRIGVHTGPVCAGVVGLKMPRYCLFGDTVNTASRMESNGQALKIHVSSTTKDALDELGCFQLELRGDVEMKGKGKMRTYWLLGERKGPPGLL

The target of assay [8] is Parathyroid hormone/parathyroid hormone-related peptide receptor (Homo sapiens) (UniProt Q03431). Put plainly: qHTS for PTHR1 Agonists: Optimization Screen against the NCGC LOPAC library (AID 1347079).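 Also: GloSensor cAMP luminescence in HEK-293 GP2 cells expressing human PTHR1 with IBMX.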 The method, boiled down:
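Signal increase flags agonism. GP2 cells, derived from HEK-293, express human PTHR1 and a GloSensor cAMP construct.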

Assay [9] can be described thus: Natriuretic polypeptide receptor (hNpr1) antagonism - Pilot counterscreen GloSensor control cell line (AID 1347045; calls by dose curve; also: potency is read from the fitted curve at half-maximal effect). In a few lines: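 The SNP-driven cGMP luminescence signal (50 uM, 20 min, room temperature) was measured in GloSensor HEK293 control cells. Compounds were tested as a LOPAC titration series and preincubated for 30-50 min.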
A general note: Counterscreens check selectivity or assay interference.

Assay [10] concerns the target Atrial natriuretic peptide receptor 1 (Homo sapiens) (UniProt P16066). Put plainly: Natriuretic polypeptide receptor (hNpr1) antagonism - Pilot screen (AID 1347049; calls by dose curve;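 also: HEK293 cells with hNpr1 and GloSensor cGMP luciferase stimulated by 0.1 nM hNppA; agonist-evoked cGMP luminescence read 20 min after hNppA addition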; also: potency is read from the fitted curve at half-maximal effect). In a few lines:
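Receptor antagonism read as cGMP-dependent luminescence in hNpr1/pGS-40F HEK293 cells: pre-read after 30 min compound exposure, post-read 20 min after hNppA agonist at 0.1 nM final, all at room temperature, protected from light; A-71915 titration as control.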

Sequence of Atrial natriuretic peptide receptor 1 (Homo sapiens) (P16066 whole entry, looked up): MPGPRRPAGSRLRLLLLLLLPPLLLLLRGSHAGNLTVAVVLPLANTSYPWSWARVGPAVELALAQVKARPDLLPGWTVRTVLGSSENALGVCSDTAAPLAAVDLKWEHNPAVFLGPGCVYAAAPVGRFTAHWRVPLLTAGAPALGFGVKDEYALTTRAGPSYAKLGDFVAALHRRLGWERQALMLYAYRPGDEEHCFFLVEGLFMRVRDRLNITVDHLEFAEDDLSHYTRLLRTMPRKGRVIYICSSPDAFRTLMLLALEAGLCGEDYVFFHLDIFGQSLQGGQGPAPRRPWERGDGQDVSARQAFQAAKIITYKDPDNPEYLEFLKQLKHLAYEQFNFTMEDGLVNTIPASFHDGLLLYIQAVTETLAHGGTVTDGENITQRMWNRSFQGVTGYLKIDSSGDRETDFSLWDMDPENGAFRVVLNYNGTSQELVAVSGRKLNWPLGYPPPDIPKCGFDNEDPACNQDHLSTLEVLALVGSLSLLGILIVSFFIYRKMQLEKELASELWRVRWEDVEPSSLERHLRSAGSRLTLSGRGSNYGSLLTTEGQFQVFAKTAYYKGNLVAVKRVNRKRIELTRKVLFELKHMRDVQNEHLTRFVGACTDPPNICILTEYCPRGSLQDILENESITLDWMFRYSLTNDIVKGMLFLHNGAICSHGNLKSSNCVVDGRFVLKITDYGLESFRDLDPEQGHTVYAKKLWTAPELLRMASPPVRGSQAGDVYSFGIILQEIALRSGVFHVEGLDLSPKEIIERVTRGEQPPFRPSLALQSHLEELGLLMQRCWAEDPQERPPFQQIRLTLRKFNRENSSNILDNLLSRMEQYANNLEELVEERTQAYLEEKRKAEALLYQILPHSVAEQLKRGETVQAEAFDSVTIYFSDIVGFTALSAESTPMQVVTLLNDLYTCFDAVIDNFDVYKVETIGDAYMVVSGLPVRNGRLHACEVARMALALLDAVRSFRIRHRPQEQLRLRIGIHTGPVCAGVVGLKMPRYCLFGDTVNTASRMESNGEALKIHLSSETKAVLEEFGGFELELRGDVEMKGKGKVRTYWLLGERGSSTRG
Sequence of Parathyroid hormone/parathyroid hormone-related peptide receptor (Homo sapiens) (Q03431 whole entry, looked up): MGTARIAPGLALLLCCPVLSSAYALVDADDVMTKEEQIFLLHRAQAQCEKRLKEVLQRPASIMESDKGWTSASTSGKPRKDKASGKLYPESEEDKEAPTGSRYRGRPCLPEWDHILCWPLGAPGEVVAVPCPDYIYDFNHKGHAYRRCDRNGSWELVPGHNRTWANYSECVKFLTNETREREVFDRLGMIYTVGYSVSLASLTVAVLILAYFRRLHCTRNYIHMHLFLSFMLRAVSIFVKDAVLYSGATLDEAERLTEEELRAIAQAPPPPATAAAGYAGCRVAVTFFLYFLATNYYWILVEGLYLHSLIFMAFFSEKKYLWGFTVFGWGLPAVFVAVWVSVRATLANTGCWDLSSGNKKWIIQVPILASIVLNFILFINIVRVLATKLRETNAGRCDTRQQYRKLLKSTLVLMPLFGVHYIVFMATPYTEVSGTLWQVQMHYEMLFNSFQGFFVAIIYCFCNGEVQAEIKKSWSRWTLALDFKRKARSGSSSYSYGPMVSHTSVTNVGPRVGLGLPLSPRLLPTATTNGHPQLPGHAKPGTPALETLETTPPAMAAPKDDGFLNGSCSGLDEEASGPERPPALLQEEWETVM

As for `CN(CCOc1ccc(NS(C)(=O)=O)cc1)CCc1ccc(NS(C)(=O)=O)cc1`, the Potency entry in assay [1], in assay [2], in assay [5] and in [6] was “inactive” throughout. Besides, the outcome in assay [3] and in [4] was inactive.
Turning to `Cn1c(=O)c2c(ncn2C)n(C)c1=O`, the Potency result in assay [1], in [7], in assay [2], in assay [8] and in [6] was “inactive” throughout.
Consider `CN1CCN2c3ccccc3Cc3ccccc3C2C1` (stereo unspecified), for which the Potency entry in assay [9], in assay [10], in assay [7], in assay [5], in assay [8] and in assay [6] was “inactive” each time. Moreover, the outcome in assay [3] and in [4] was inactive.
On to `CCOC(=O)Nc1ccc(NCc2ccc(F)cc2)nc1N`, for which the Potency result in assay [1], in assay [7], in assay [2], in assay [5], in assay [8] and in assay [6] was “inactive” each time. In assay [3], the outcome was inactive.
On to `CC1(C)O[C@H]2CC(=O)OC[C@]23[C@H]2CC[C@@]4(C)[C@H](c5ccoc5)OC(=O)[C@H]5O[C@]54[C@]2(C)C(=O)C[C@@H]13`, for which the Potency result in assay [1] and in [6] was “inactive” in each case.
Consider `O=C(Nc1ccc([N+](=O)[O-])cc1Cl)c1cc(Cl)ccc1O`, for which the Potency was 0.464 µM (active) in [9], 0.953 µM (active) in assay [10] and 1.31 µM (active) in [7]. Also, the result in assay [3] and in assay [4] was inactive. The Potency entry in assay [5], in assay [8] and in assay [6] was “inactive” in each case.
As for `O=c1[nH]cc(F)c(=O)[nH]1`, the Potency entry in assay [9], in assay [10], in [7], in [5], in assay [8] and in assay [6] was “inactive” in each case. Besides, the outcome in assay [3] and in assay [4] was inactive.
Regarding `CCCNCC(O)COc1ccccc1C(=O)CCc1ccccc1` (stereo unspecified), the Potency entry in assay [9], in assay [10], in assay [7], in [2], in assay [5] and in assay [8] was “inactive” throughout. For the same molecule, in [6], the Potency entry was “inactive”. The result in [3] and in assay [4] was inactive.
For the molecule `CC[C@@]1(O)C(=O)OCc2c1cc1n(c2=O)Cc2cc3c(CN(C)C)c(O)ccc3nc2-1`, the Potency in assay [1] is 5.9 µM (active) and 8.2 µM (active); in [6], 26.4 nM (active) and 131 nM (active).
Regarding `Clc1ccc2c(c1)C(N1CCNCC1)=Nc1ccccc1O2`, the Potency entry in [1] is “inactive and 20.6 µM (active)”; in assay [7], 8.26 µM (active). The outcome in assay [3] and in assay [4] was inactive. The Potency entry in assay [5], in [8] and in assay [6] was “inactive” throughout.
On to `Cc1ccc(-c2cc(C(F)(F)F)nn2-c2ccc(S(N)(=O)=O)cc2)cc1`, for which the Potency entry in assay [2], in assay [5] and in assay [6] was “inactive” in each case. Moreover, the outcome in [3] was inactive.
In the case of `CC(CCc1ccc(O)cc1)NCCc1ccc(O)c(O)c1` (stereo unspecified), the Potency result in assay [9], in [10], in assay [7], in assay [5], in assay [8] and in assay [6] was “inactive” in each case. In addition, the outcome in assay [3] and in assay [4] was inactive.
As for `COc1ccc(CCN(C)CCCC(C#N)(c2ccc(OC)c(OC)c2)C(C)C)cc1OC` (stereo unspecified), the Potency in assay [1] was 20.6 µM (active). Besides, the Potency result in assay [8] and in assay [6] was “inactive” throughout.
As for `Clc1ccc(C(c2ccccc2Cl)C(Cl)Cl)cc1` (stereo unspecified), the Potency result in assay [10], in assay [7], in assay [5], in assay [8] and in assay [6] was “inactive” each time. Further, in assay [2], the Potency result was “inactive and 18.7 µM (active)”. Also, the result in assay [3] was inactive.
With `O=C(c1ccc(OCCN2CCCCC2)cc1)c1c(-c2ccc(O)cc2)sc2cc(O)ccc12`, the Potency result in assay [9], in assay [10], in [7], in assay [8] and in assay [6] was “inactive” throughout. The result in assay [3] was inactive.
With `CN(C)CCCN1c2ccccc2CCc2ccc(Cl)cc21`, the Potency in assay [1] was 20.9 µM (active); in assay [7], 7.36 µM (active). In addition, the Potency result in [8] and in [6] was “inactive” each time.
Take `OCCN(CCO)c1nc(N2CCCCC2)c2nc(N(CCO)CCO)nc(N3CCCCC3)c2n1`: the Potency result in [9], in [10], in [7], in assay [2], in [5] and in assay [8] was “inactive” in each case. For the same molecule, the Potency entry in assay [6] is “inactive”.
Turning to `COc1ccccc1N1CCN(CC(O)COc2cccc3ccccc23)CC1` (stereo unspecified), the Potency result in [9], in [10], in [7], in [2], in assay [5] and in assay [8] was “inactive” in each case. Moreover, the result in assay [3] and in assay [4] was inactive.
Take `CN1CCC(=C2c3ccccc3CC(=O)c3sccc32)CC1`: the Potency result in assay [10], in assay [2], in assay [5], in assay [8] and in assay [6] was “inactive” each time. The result in assay [3] and in assay [4] was inactive.
Consider `CS(=O)(=O)CCNCc1ccc(-c2ccc3ncnc(Nc4ccc(OCc5cccc(F)c5)c(Cl)c4)c3c2)o1`, for which the Potency in assay [1] was 18.7 µM (active) and inactive and 20.6 µM (active). The Potency result in assay [6] was “inactive”.
As for `Nc1c2c(nc3ccccc13)CCCC2`, the Potency result in [9], in assay [10], in assay [7], in [2], in assay [5] and in [8] was “inactive” throughout. In addition, in assay [6], the Potency entry is “inactive”. The result in [3] and in assay [4] was inactive.
With `CC1(CN2CCC(n3c(=O)[nH]c4ccccc43)CC2)OCc2ccccc2-n2cccc21` (stereo unspecified), the Potency result in assay [1] and in assay [6] was “inactive” each time.
With `CC(C)NCC(O)COc1ccc(CCOCC2CC2)cc1` (stereo unspecified), the Potency result in assay [9], in [10], in [7], in assay [2], in [5] and in assay [8] was “inactive” each time. The Potency entry in assay [6] is “inactive”. Besides, the result in [3] and in assay [4] was inactive.
Consider `Nc1nnc(-c2cccc(Cl)c2Cl)c(N)n1`, for which the Potency result in assay [1], in assay [2], in assay [5], in [8] and in assay [6] was “inactive” throughout. Further, the outcome in assay [3] and in [4] was inactive.
Consider `CC12CC3CC(C)(C1)CC(N)(C3)C2`, for which the Potency entry in assay [9], in assay [10], in assay [7], in assay [8] and in [6] was “inactive” each time. Moreover, the result in [3] and in [4] was inactive.
In the case of `CC(=O)OCC(CCn1cnc2cnc(N)nc21)COC(C)=O`, the Potency result in assay [1], in assay [2], in assay [5] and in assay [6] was “inactive” in each case. In addition, the result in assay [3] and in assay [4] was inactive.
Turning to `CC(C)(C)C(=O)Oc1ccc(S(=O)(=O)Nc2ccccc2C(=O)NCC(=O)O)cc1`, the Potency entry in assay [1], in [2], in assay [5] and in assay [6] was “inactive” in each case. The outcome in [3] and in assay [4] was inactive.
`CC#C[C@]1(O)CC[C@H]2[C@@H]3CCC4=CC(=O)CCC4=C3[C@@H](c3ccc(N(C)C)cc3)C[C@@]21C`: the Potency in [1] was 23.1 µM (active). Moreover, the Potency result in assay [10] and in assay [8] was “inactive” each time. For the same molecule, the result in assay [3] was inactive.
In the case of `Fc1ccc([C@@H]2CCNC[C@H]2COc2ccc3c(c2)OCO3)cc1`, the Potency result in assay [9], in assay [10], in assay [2], in assay [8] and in assay [6] was “inactive” each time. The outcome in [3] was inactive.
Consider `CC(COc1ccccc1)N(CCCl)Cc1ccccc1` (stereo unspecified), for which the Potency result in [9], in assay [10], in assay [7], in assay [8] and in assay [6] was “inactive” throughout.
For `Cn1ccc2cc3c(cc21)CCN3C(=O)Nc1cccnc1`, the Potency result in assay [1], in assay [2], in assay [5], in assay [8] and in assay [6] was “inactive” throughout. For the same molecule, the outcome in assay [3] and in assay [4] was inactive.
In the case of `CN1CCC(=C2c3ccccc3C=Cc3ccccc32)CC1`, the Potency result in assay [9], in assay [10], in assay [5], in assay [8] and in [6] was “inactive” throughout. Also, the Potency in assay [7] is 11.7 µM (active). Moreover, in [3], the outcome was inactive.
`O=C1Cc2cc(CCN3CCN(c4nsc5ccccc45)CC3)c(Cl)cc2N1`: the Potency entry in assay [1], in [10], in assay [2], in [5], in assay [8] and in assay [6] was “inactive” throughout. In addition, the outcome in assay [3] and in [4] was inactive.
